Reference: ChEMBL document CHEMBL3988442, “University of Dundee, Small-Polar-MMV Screening Library” (2021)
For part of these data: Entries with a potency or affinity are not part of this list.

Legend:
Set-up in all cases: scale not given: direction of the effect not stated beside the values
[1] = target: Protein translocase subunit SecA (Escherichia coli (strain K12)) (UniProt P10408); assay: Assay to Identify E. coli SecA ATPase Inhibitors; type: functional; conditions: 30 µM
[2] = target: T1, Ubiquitin-activating enzyme e1, putative (Leishmania donovani (strain BPK282A1)) (UniProt E9BSI1); assay: Leishmania donovani Ubiquitin Activating Enzyme (LdE1); type: functional; conditions: 30 µM
T1 sequence (whole entry): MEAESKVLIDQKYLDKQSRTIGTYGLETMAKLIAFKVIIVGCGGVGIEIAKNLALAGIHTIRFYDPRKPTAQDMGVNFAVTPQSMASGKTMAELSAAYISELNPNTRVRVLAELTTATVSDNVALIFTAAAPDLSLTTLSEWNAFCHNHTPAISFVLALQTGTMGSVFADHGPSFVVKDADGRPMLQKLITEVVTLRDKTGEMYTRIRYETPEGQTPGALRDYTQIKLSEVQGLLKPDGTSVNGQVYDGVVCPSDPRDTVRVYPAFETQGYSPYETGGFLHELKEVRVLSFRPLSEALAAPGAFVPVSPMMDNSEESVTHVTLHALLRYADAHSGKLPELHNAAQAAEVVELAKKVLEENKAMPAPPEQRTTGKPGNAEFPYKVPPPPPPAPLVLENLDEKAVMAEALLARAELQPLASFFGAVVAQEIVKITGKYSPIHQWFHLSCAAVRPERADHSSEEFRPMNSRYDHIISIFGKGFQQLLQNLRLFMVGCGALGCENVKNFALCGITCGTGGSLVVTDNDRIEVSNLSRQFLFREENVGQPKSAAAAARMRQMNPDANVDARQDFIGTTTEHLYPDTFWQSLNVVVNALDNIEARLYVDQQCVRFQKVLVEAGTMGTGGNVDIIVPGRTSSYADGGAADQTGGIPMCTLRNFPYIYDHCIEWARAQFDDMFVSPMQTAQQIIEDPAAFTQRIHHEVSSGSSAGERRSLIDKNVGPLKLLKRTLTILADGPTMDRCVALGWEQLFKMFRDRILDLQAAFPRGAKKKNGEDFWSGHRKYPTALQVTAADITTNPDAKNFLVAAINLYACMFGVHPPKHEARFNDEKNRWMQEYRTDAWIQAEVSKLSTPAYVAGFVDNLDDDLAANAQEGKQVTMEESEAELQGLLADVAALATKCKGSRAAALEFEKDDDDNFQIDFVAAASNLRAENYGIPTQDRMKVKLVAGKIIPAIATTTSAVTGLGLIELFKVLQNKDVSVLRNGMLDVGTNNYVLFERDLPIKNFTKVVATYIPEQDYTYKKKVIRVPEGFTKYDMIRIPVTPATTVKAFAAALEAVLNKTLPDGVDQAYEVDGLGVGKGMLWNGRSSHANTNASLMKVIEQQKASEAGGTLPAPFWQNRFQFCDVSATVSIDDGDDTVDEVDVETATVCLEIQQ

[3] = target: AMP-activated protein kinase, AMPK (Homo sapiens) (UniProt P54646+O43741+P54619+Q9UGJ0+Q9Y478+Q13131+Q9UGI9); assay: AMP-dependent Kinase enzyme assay. An in vitro enzyme assay that detects ADP turnover that is directly proportional to AMPK activity. This uses naive AMPK that is activated during the assay with MK-8722; type: functional; conditions: 30 µM
[4] = target: Sialic acid-binding Ig-like lectin 9 (Homo sapiens) (UniProt Q9Y336); assay: Hs-Siglec9 ALPHAscreen SOP 20170721; conditions: 10 µM
Trypanosoma cruzi = assay: Trypanosoma cruzi phosphomannomutase and mannose-1-phosphate guanylyltransferase assay; type: functional; conditions: 10 µM
[5] = target: T2, Arginase-2, mitochondrial (Homo sapiens) (UniProt P78540); assay: in vitro enzyme assay to detect the production of urea directly proportional to the activity of Arginase II; type: functional; conditions: 33.3 µM; also: in the data most compounds retested in dose-response had high values
T2 sequence (whole entry): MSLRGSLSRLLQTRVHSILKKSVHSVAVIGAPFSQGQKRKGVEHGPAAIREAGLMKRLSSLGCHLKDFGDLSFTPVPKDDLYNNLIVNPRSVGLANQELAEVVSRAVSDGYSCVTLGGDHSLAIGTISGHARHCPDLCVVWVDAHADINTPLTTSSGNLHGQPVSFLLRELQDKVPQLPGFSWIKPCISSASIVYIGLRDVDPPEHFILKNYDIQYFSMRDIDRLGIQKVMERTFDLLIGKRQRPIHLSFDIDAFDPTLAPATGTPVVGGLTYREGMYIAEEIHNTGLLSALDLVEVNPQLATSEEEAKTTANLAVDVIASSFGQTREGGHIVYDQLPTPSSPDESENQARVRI

[6] = target: T3, Proteasome subunit beta (Trypanosoma cruzi) (UniProt O96673); assay: Trypanosoma cruzi proteasome chymotrypsin-like activity (TcProtChymo) assay.; also: in the data most compounds retested in dose-response had high values; type: functional; conditions: 9.37 µM
T3 sequence (whole entry): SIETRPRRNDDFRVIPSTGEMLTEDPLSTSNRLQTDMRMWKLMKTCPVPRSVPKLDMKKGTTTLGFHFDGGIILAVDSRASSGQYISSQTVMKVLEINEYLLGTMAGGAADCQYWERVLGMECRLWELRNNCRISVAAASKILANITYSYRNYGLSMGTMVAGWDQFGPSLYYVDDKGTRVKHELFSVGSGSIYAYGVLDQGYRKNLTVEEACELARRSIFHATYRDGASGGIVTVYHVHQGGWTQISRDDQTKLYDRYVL

Homo sapiens = organism: Homo sapiens; assay: To identify inhibition of the IFN signalling (Jak-Stat) pathway via expression of an eGFP reporter gene under the control of an IFN-stimulated response element (ISRE) containing MxA promoter.; type: functional; conditions: 30 µM
[7] = target: T4, Tyrosyl-tRNA synthetase, putative (Trypanosoma cruzi (strain CL Brener)) (UniProt Q4DSP6); assay: Trypanosoma cruzi tyrosyl tRNA synthetase (TcYRS) _High Tyrosine SOP; type: functional; conditions: 30 µM; also: in the data most compounds retested in dose-response had high values
T4 sequence (whole entry): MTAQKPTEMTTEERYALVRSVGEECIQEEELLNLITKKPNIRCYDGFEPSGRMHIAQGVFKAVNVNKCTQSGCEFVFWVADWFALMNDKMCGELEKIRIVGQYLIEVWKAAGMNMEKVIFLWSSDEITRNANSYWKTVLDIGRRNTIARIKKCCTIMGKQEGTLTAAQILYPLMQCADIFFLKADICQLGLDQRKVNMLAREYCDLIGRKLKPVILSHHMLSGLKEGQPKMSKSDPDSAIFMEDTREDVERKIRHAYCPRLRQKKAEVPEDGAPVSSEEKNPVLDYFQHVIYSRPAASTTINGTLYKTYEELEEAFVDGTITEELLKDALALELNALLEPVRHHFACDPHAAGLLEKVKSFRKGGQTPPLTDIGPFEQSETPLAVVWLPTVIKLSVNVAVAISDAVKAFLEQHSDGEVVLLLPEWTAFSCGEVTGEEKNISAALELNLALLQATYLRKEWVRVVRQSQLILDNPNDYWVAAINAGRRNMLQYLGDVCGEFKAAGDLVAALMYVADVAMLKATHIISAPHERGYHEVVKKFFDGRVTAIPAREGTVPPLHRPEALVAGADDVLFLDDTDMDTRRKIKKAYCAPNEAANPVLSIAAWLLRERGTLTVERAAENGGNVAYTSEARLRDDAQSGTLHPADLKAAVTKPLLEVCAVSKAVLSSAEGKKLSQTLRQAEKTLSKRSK

[8] = target: T4, Tyrosyl-tRNA synthetase, putative (Trypanosoma cruzi (strain CL Brener)); assay: Trypanosoma cruzi tyrosyl tRNA synthetase (TcYRS) SOP; type: functional; conditions: 30 µM
[9] = target: Chromo domain-containing protein 1 (Saccharomyces cerevisiae (strain ATCC 204508 / S288c) (Baker's yeast)) (UniProt P32657); assay: ScCHD-1 Enzyme Inhibition Assay; type: functional; conditions: 30 µM; also: in the data most compounds retested in dose-response had high values
Chromo domain-containing protein 1 (Saccharomyces cerevisiae (strain ATCC 204508 / S288c) (Baker's yeast)), sequence (P32657 whole entry, the tested form may be a part): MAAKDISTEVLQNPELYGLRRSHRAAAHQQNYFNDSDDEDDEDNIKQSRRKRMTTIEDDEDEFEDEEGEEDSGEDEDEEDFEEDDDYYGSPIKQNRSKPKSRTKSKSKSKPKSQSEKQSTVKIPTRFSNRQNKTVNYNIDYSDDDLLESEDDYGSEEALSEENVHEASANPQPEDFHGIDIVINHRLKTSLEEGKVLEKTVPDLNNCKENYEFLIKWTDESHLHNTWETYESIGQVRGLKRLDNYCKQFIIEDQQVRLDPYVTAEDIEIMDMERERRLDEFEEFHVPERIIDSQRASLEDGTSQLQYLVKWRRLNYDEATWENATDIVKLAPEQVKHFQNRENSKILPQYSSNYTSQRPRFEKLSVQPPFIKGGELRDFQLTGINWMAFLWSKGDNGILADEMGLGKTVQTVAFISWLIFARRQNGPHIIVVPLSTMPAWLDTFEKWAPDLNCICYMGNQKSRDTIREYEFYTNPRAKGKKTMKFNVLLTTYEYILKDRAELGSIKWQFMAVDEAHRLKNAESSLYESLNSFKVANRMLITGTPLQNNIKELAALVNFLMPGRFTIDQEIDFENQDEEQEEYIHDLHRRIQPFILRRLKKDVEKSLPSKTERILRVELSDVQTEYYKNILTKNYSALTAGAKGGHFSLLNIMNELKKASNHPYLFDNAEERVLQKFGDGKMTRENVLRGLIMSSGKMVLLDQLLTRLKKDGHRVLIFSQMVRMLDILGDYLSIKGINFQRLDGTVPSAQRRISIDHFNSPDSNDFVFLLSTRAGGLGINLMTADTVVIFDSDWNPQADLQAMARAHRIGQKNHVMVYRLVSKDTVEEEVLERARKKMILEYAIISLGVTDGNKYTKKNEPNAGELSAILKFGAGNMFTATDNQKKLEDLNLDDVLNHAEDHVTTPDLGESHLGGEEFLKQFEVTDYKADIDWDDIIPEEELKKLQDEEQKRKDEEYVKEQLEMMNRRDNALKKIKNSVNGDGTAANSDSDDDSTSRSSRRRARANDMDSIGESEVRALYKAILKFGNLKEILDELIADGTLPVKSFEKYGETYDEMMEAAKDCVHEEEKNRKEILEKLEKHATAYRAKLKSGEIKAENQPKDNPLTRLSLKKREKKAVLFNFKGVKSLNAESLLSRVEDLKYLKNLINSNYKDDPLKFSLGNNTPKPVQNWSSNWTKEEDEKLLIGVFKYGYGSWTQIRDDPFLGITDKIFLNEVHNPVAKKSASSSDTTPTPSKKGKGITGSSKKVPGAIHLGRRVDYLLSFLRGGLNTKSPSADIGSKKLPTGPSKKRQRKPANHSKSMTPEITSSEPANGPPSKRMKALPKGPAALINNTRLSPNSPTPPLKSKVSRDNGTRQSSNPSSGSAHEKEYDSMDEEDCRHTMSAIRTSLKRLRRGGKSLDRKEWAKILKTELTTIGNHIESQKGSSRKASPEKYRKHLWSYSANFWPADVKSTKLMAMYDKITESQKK

Sialic acid-binding Ig-like lectin 9 (Homo sapiens), sequence (Q9Y336 whole entry): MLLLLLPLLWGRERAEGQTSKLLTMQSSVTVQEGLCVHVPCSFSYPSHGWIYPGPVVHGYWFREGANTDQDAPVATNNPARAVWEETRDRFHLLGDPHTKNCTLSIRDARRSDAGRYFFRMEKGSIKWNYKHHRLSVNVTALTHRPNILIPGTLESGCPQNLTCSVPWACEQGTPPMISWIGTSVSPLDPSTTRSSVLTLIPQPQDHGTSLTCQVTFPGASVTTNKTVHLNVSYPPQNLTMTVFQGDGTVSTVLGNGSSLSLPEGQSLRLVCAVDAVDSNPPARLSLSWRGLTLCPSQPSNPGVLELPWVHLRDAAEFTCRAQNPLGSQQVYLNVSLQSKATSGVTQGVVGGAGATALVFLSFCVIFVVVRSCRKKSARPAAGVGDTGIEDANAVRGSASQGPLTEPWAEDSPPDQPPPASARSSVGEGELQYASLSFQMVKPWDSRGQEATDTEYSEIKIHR
Protein translocase subunit SecA (Escherichia coli (strain K12)), sequence (P10408 whole entry): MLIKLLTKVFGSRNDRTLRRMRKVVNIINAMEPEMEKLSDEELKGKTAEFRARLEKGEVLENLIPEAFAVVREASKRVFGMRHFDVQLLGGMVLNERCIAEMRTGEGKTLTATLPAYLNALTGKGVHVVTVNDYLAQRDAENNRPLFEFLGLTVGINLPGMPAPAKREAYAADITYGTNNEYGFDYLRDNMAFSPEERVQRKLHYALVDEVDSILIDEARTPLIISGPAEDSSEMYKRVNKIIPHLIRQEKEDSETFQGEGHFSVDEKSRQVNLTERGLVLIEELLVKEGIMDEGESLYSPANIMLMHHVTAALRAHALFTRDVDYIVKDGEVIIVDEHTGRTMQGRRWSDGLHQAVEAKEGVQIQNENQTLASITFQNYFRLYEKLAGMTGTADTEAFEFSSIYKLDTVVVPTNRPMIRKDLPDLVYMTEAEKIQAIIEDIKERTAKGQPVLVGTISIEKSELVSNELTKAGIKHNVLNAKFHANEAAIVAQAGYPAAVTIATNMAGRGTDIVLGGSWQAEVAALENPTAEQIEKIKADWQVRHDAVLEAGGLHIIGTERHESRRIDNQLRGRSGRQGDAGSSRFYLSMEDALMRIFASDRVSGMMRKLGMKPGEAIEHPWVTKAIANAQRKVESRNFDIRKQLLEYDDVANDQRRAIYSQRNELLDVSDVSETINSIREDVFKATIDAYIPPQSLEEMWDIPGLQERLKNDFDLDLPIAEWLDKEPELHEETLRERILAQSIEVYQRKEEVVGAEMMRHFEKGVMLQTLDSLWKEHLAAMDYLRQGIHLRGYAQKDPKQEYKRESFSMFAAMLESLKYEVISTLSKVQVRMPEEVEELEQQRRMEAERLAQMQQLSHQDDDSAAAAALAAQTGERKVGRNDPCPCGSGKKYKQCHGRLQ

Structure (SMILES) | Percent Effect [1] | Percent Effect [2] | Percent Effect [3] | Percent Effect [4] | Percent Effect (Trypanosoma cruzi) | Percent Effect [5] | Percent Effect [6] | Percent Effect (Homo sapiens) | Percent Effect [7] | Percent Effect [8] | Percent Effect [9]
Cc1ncsc1C(=O)NC1CCN(Cc2cccnc2)CC1 | -7.38% | 10.4% | -1.95% | 18.2% | 5.43% | 2.85% | 7.94% | 15.2% | 6.8% | 14.6% | -11.8%
CO[C@H]1CCN(c2ccc(C)nn2)[C@H]1Cc1cnn(C)c1 | -5.98% | 2.7% | -6.04% | 1.75% | 0.977% | 0.417% | 14.4% | -17.9% | 9.9% | 11% | -6.2%
Cc1nc(N2CCN(C(=O)c3ccc(O)cc3)CC2)c2cnn(C)c2n1 | -0.631% | 0% | -5.77% | 5.23% | -2.74% | 1.6% | -2.88% | 15.3% | -2.46% | -6.17% | 0.501%
c1nc(CCC2CCCN2)cc(N2CCCOCC2)n1 (configuration not stated) | -4.1% | 9.46% | 11.8% | -4.56% | -6.13% | -3.02% | 9.36% | 10.3% | 3.23% | 6.49% | -5.74%
CN(CCCc1ccccc1)Cc1nc2c(cnn2C)c(=O)[nH]1 | -1.94% | 8.11% | -7.46% | -2.26% | -7.26% | 2.4% | 5.95% | 18.9% | 4.43% | 13.6% | -1.12%
CSc1ccc(NS(=O)(=O)c2cnn(C)c2)cn1 | -5.12% | 8.22% | -0.942% | 42.3% | 3.57% | -4.39% | 0.0856% | -19.3% | 4.17% | 13.6% | -2.22%
NC(=O)c1cc(C2CCCN(C(=O)CCc3ccsc3)C2)n[nH]1 (configuration not stated) | -9.05% | 5.2% | 5.08% | -5.24% | -5.43% | -1.78% | -5.57% | 30.9% | 3.88% | 7.32% | -4.93%
CC(=O)c1cccc(S(=O)(=O)N2CSCC2C(=O)NCC(F)(F)F)c1 (configuration not stated) | -3.05% | 3.8% | 7.23% | 3.21% | -0.103% | -7.1% | 10.5% | 2.46% | 9.38% | 22.8% | -23.2%
CN(C)S(=O)(=O)N1CCC2(CCCN(Cc3ccc(F)cc3)C2=O)C1 (configuration not stated) | -4.94% | 8.22% | -3.06% | 5.14% | 5.16% | 2.4% | 5.22% | 4% | 5.21% | -1.24% | -6.71%
CCN(Cc1ccc2c(c1)OCCO2)C(=O)NCc1cc[nH]n1 | -2.19% | 15.6% | 1.3% | 2.08% | -2.06% | 1.47% | 7.03% | -7.15% | 5.71% | 11.8% | -19.3%
Cc1ccc(CN2C[C@@H]3COC[C@H](NS(C)(=O)=O)[C@@H]3C2)o1 | -3.56% | 13.3% | 3.44% | -1.89% | -4.05% | -56.8% | 7.86% | 12.6% | 4.17% | 15% | -6.77%
O=C(NCC1CC1)[C@H]1C[C@H]2OCC[C@H]2N(Cc2ccoc2)C1 | -0.0445% | 21.6% | 4.14% | -14% | 1.86% | 6.69% | 6.09% | 32.6% | 3.24% | 15.4% | -0.46%
